Several values for one entry are separate records, joined by “and”; a condition that tells them apart may be missing. Equal values may be shown once. Among all 5,500 compounds or so, about 2,000 (36%) were called active. Roughly 18% stayed inconclusive and do not appear here. No stated cut-off is given here; in the data, active means normalized growth mostly below about 0.91 (no sharp cut-off); inconclusive means no clear call, values can overlap the other calls; inactive means mostly above about 0.92. The list shows a part of the results.
Assay: chemical genetic growth profiling, strain panel (AID 1159580);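 further: tested at 20 µM; growth read once vehicle control cultures reached saturation at 30 °C; 1 = growth at the plate median or of vehicle wells; lower values mean less growth of the strain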
Conditions: S. cerevisiae deletion strains, growth OD

Measured: normalized growth

C[C@@H]1O[C@@H](O[C@H]2C[C@@H](O)[C@]3(CO)C4C(CC[C@]3(O)C2)[C@@]2(O)CC[C@H](C3=CC(=O)OC3)[C@@]2(C)C[C@H]4O)[C@H](O)[C@H](O)[C@H]1O (some centres not stated)
inactive: locus YAL021C, strain ccr4, hits give low values 1.01 | locus YAL026C, strain drs2, hits give low values 1.02 | locus YAL030W, strain snc1, hits give low values 1.03 | locus YBL061C, strain skt5, hits give low values 1.02 | locus YBR009C, strain hhf1, hits give low values 1.04 | locus YBR021W, strain FUR4, hits give low values 1.05 | locus YBR023C, strain chs3, hits give low values 1.03 | locus YBR171W, strain sec66, hits give low values 1.04 | locus YBR229C, strain ROT2, hits give low values 1.02 | locus YBR231C, strain swc5, hits give low values 1.01 | locus YBR279W, strain paf1, hits give low values 1.02 | locus YCL011C, strain gbp2, hits give low values 1.02 | locus YCL016C, strain dcc1, hits give low values 1.04 | locus YCL029C, strain bik1, hits give low values 0.99 | locus YCL061C, strain MRC1, hits give low values 1.01 | locus YCL069W, strain vba3, hits give low values 1.03 | locus YCR088W, strain abp1, hits give low values 1.02 | locus YDL005C, strain med2, hits give low values 1.02 | locus YDL035C, strain GPR1, hits give low values 1.05 | locus YDL040C, strain nat1, hits give low values 1.02 | locus YDL074C, strain BRE1, hits give low values 1.04 | locus YDL101C, strain DUN1, hits give low values 1.02 | locus YDL185W, strain tfp1, hits give low values 1 | locus YDL192W, strain arf1, hits give low values 0.994 | locus YDR001C, strain nth1, hits give low values 1.02 | locus YDR069C, strain doa4, hits give low values 0.997 | locus YDR101C, strain arx1, hits give low values 0.994 | locus YDR137W, strain rgp1, hits give low values 1.02 | locus YDR159W, strain sac3, hits give low values 1 | locus YDR162C, strain NBP2, hits give low values 1.03 | locus YDR195W, strain ref2 1.01 | locus YDR297W, strain sur2, hits give low values 1.02 | locus YDR318W, strain mcm21, hits give low values 0.998 | locus YDR334W, strain swr1, hits give low values 1.03 | locus YDR335W, strain msn5, hits give low values 1.03 | locus YDR388W, hits give low values 0.992 | locus YDR392W, strain spt3, hits give low values 0.981 | locus YDR502C, strain sam2, hits give low values 0.989 | locus YEL003W, strain gim4, hits give low values 1.03 | locus YEL037C, strain rad23, hits give low values 1.03 | locus YEL061C, strain CIN8 (second series), hits give low values 1.03 | locus YEL061C, strain CIN8, hits give low values 1.02 | locus YER015W, strain faa2, hits give low values 1.02 | locus YER016W, strain bim1, hits give low values 1.01 | locus YER110C, hits give low values 0.985 | locus YER111C, strain swi4, hits give low values 1.02 | locus YER155C, strain BEM2 (second series), hits give low values 1.01 | locus YER155C, strain BEM2, hits give low values 1.01 | locus YER167W, strain BCK2, hits give low values 1.03 | locus YFR010W, strain ubp6, hits give low values 1.03 | locus YGL078C, strain dbp3, hits give low values 0.992 | locus YGL086W, strain mad1, hits give low values 0.996 | locus YGL167C, strain pmr1, hits give low values 1.03 | locus YGL173C, strain kem1, hits give low values 1.02 | locus YGL227W, strain vid30, hits give low values 1.03 | locus YGL240W, strain doc1, hits give low values 0.997 | locus YGL248W, strain PDE1, hits give low values 1.02 | locus YGL253W, strain hxk2, hits give low values 1.01 | locus YGR135W, strain pre9, hits give low values 1.01 | locus YGR252W, strain gcn5, hits give low values 0.98 | locus YHR013C, strain ard1, hits give low values 1.04 | locus YHR027C, strain rpn1, hits give low values 1.02 | locus YHR030C, strain SLT2, hits give low values 1.02 | locus YHR079C, strain IRE1 (second series), hits give low values 0.987 | locus YHR079C, strain IRE1, hits give low values 1.02 | locus YHR094C, strain hxt1, hits give low values 0.983 | locus YHR129C, strain ARP1, hits give low values 1.02 | locus YHR142W, strain chs7, hits give low values 1.04 | locus YHR200W, strain rpn10, hits give low values 0.999 | locus YIL066C, strain RNR3, hits give low values 1.05 | locus YIL073C, strain SPO22, hits give low values 0.981 | locus YIL125W, strain kgd1, hits give low values 0.994 | locus YIR030C, strain dcg1, hits give low values 0.991 | locus YJL092W, strain hpr5, hits give low values 1.02 | locus YJL095W, strain BCK1 (second series), hits give low values 1.05 | locus YJL095W, strain BCK1, hits give low values 1.03 and 1.01 | locus YJL115W, strain asf1, hits give low values 1.03 | locus YJL129C, strain trk1, hits give low values 1.04 | locus YJL134W, strain LCB3, hits give low values 1.01 | locus YJL154C, strain vps35, hits give low values 1.02 | locus YJL164C, strain tpk1, hits give low values 1.02 | locus YJL166W, strain qcr8, hits give low values 1.01 | locus YJL168C, strain set2, hits give low values 0.987 | locus YJL187C, strain SWE1 (second series), hits give low values 1.03 | locus YJL187C, strain SWE1, hits give low values 1.02 | locus YJR043C, strain POL32, hits give low values 1.05 | locus YJR066W, strain TOR1, hits give low values 0.989
